# Assay outcomes as filed in PubChem.
# The list is not random: actives were taken first. Their share in the collection is about 2.8%.
# PP5 primary – blocks human protein phosphatase 5 activity | P53041 | purified PP5c, OMFP substrate fluorescence | inhibition, % at 6.7 µM | 320,000 tested, 0.18% active;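 active = inhibition above the campaign's mean inhibition across all tested compounds plus 3 SD, cut at about 9.5% in these data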;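 note: 0% = DMSO only and 100% = 100 µM cantharidin control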
# IDE cell inh – inhibitors of human insulin-degrading enzyme in cells | AID 434962 | P14735 | 320,000 tested, 0.41% active | inhibition, % at 5.59 µM | HEK cells, FAbetaB cleavage, fluorescence polarization;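 active = percent inhibition above the average of all tested compounds plus 3 SD, set per screening campaign, cut at about 16% in these data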;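 note: IDE supplied by intact live HEK cells; FP after avidin binding of uncleaved biotin substrate so inhibition keeps polarization high; 0% = DMSO wells and 100% = 60 µM reference IDE inhibitor Ii1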
# PP1 inh – blocks human PP1-alpha phosphatase, a PP5 counter-screen. inhibition, % at 6.7 µM. P62136. purified PP1alpha, OMFP fluorescence. 320,000 tested, 0.9% active. AID 2235;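 active = inhibition above the mean inhibition of all tested compounds plus 3 SD, computed separately for each screening campaign, cut at about 15% in these data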
# Target sequence (P62136 whole entry, looked up): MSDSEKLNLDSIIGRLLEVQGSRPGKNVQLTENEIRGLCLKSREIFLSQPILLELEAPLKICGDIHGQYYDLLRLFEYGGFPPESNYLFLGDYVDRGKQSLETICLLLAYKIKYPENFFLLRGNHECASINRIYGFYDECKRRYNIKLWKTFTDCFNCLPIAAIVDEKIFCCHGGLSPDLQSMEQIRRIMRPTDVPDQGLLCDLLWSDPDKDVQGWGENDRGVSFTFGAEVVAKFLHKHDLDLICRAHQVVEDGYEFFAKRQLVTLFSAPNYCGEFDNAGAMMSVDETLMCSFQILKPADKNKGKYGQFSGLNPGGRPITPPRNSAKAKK
# IDE cell activ – activators of human insulin-degrading enzyme in cells; 340,000 tested, 0.073% active; P14735; AID 493087; activation, % at 5.96 µM; HEK cells, FAbeta-B cleavage, fluorescence polarization; 0% vehicle, 100% cell-free pure enzyme wells;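 active = activation above the mean of all tested compounds plus 3 SD, set per screening campaign, cut at about 17% in these data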
# Granule exo inh – blocks lytic granule exocytosis | TALL-104 LAMP-1 surface exposure, flow cytometry; cells stimulated with thapsigargin and PMA | inhibition, % at 10 µM | 360,000 tested, 0.66% active;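 active = inhibition above about 55%, limit read from the data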
# SKKanGAS inh – inhibitors of SKKanGAS S. pyogenes growth in kanamycin (SK-promoter or general growth effect) | inhibition, % at 7.5 µM | BacTiter-Glo, 6 h | 300,000 tested, 1.3% active;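 active = mean replicate score, as percent of positive control median, at least 50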;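 note: strain carries kanamycin resistance gene driven by streptokinase promoter and grows in 40 µg/ml kanamycin; loss of luminescence reflects streptokinase promoter inhibition or plain growth inhibition; 0% = median of DMSO wells and 100% = positive control at its reference dose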
# PP5 conf – confirmation of human PP5 phosphatase inhibitors; 460 tested, 22% active; inhibition, % at 6.7 µM; AID 2331; Purified PP5, fluorogenic phosphatase substrate, fluorescence; shares compounds with PP5 primary; in the data active = inhibition above about 9.5%
# PP1 counter 3x – inhibits human PP1 phosphatase in PP5 counter-screen; shares compounds with PP5 primary; PP1 enzyme, fluorescent phosphatase substrate; inhibition, % at 6.7 µM; 460 tested, 4% active; AID 2355; in the data active = inhibition above about 16%
# Numbers without * were called inactive; . = no result shown.
SMILES,PP5 primary,IDE cell inh,PP1 inh,IDE cell activ,Granule exo inh,SKKanGAS inh,PP5 conf,PP1 counter 3x
CC(C)(C)OC(=O)[C@H](Cc1ccccc1)NC(=O)c1[nH]cnc1C(=O)Nc1ccc(Cl)cc1,6,2,6,2,-4,91*,.,.
CC(=O)Nc1ccc(NC(=O)C(C)OC(=O)C2CCN(S(=O)(=O)c3cccs3)CC2)cc1 (stereo not given),-1,5,2,4,-6,-2,.,.
Cc1ccc(-c2csc(NC(=O)c3ccccc3F)c2C(=O)O)cc1,-1,-1,-2,-3,20,8,.,.
Cc1ccccc1N(CC(=O)N/N=C/c1cc(Br)c(C)o1)S(C)(=O)=O,3,-2,-2,2,5,-4,.,.
CS(=O)(=O)c1ccc(Sc2nc3ccccc3s2)c([N+](=O)[O-])c1,-1,-1,2,3,-10,-3,.,.
C/C(=N/NC(=O)c1ccoc1C)c1ccc(NC(=O)c2ccncc2)cc1,-3,-6,-3,5,-5,5,.,.
Cc1cccc(N/C(N)=N/c2nc3c(c(=O)[nH]2)CCCC3)c1,13*,3,-1,0,-4,-4,-8,-6
CCCCN1CC(O)=C(c2nc(-c3ccc(Br)cc3)cs2)C1=N,-2,-2,7,-2,6,-7,.,.
O=C(NC1CCCC1)C(c1cccs1)N(Cc1ccco1)C(=O)Cn1nnc(-c2cccs2)n1 (stereo not given),4,6,1,-3,-1,9,.,.
Cn1nc(-c2ccccc2)c2ncc(C(F)(F)F)cc21,0,1,1,6,4,4,.,.
COc1ccc(N2CCN(c3ncnc4scc(-c5ccc(F)cc5)c34)CC2)cc1,1,1,0,7,5,-6,.,.
CN(C)c1nc(SCCOC(=O)COc2ccc(Cl)cc2Cl)nc(N(C)C)n1,11*,-2,-2,-3,-3,-9,-3,-2
CC(C)[n+]1ccn(C2=C([O-])c3ccccc3C(=O)/C2=N\S(=O)(=O)c2ccccc2)c1,4,9,2,0,8,-7,.,.
O=C(Nc1ccccc1C(=O)N1CCOCC1)C1CC(=O)N(C2CCCC2)C1 (stereo not given),13*,6,1,8,-2,1,-3,-4
COc1cccc(/C=N/NC(=O)C(=O)N/N=C/c2cccc(OC)c2O)c1O,.,.,.,.,0,.,.,.
O=C1CC(c2ccco2)Cc2nc(Nc3nc(-c4ccccc4)c4ccccc4n3)ncc21 (stereo not given),0,1,26*,0,-3,-4,.,.
Cc1ccc(C(=O)NC2(O)C(=O)c3ccccc3C2=O)cc1C,15*,8,2,0,-1,3,41*,4
Cc1[nH]n(-c2ccccc2)c(=O)c1/C=N/NC(=O)c1cccc(F)c1,2,-2,3,2,14,68*,.,.
NNC(=O)c1cc(-c2cccs2)nc2ccccc12,15*,9,2,-5,0,2,-3,-2
COc1ccc(C2=Nn3c(nnc3-c3ccncc3)SC2)cc1,12*,-7,-3,0,-8,-7,-3,-3
CCOC(=O)CNC(=O)c1cc(C)oc1C,14*,4,-2,.,.,.,0,-1
CN(C)c1ccc(-c2c(-c3ccc4c(c3)OCO4)noc2-c2ccsc2)cn1,-2,-3,-6,5,0,11,.,.
CC(=O)c1ccc(NC(=O)C2C3C=CC(O3)C2C(=O)O)cc1 (stereo not given),24*,6,4,0,1,-3,3,8
CCCOc1ccc(C(=O)N/N=C/c2c[nH]c3ccc(Br)cc23)cc1,12*,-2,4,3,14,36,5,2
COc1cccc(NC(=O)C2C3C=CC(O3)C2C(=O)O)c1 (stereo not given),24*,-4,5,-1,10,1,2,18*
SMILES,PP5 primary,IDE cell inh,PP1 inh,IDE cell activ,Granule exo inh,SKKanGAS inh,PP5 conf,PP1 counter 3x
Cn1c(=O)c2[nH]c(-c3cccnc3)nc2n(C)c1=O,14*,-2,-2,-1,-1,-26,-4,-4
O=C(OCc1ccc(F)cc1)c1ccc2c(c1)-c1ccccc1C2=O,-1,1,-4,3,-3,23,.,.
CC(=O)Nc1c(S(=O)(=O)c2ccccc2)c2nc3ccccc3nc2n1Cc1ccccc1,3,1,-2,3,2,-8,.,.
CCCOC(=O)c1ccc(Oc2c(-c3ccc(O)cc3O)n[nH]c2C)cc1,16*,-1,1,-1,1,55*,4,6
CCOC(=O)C1CCCN(CC(O)COc2ccc(OC)cc2C(C)(C)C)C1 (stereo not given),11*,4,1,3,-5,6,0,-4
COc1ccc(CNC(=O)CCn2c(=O)oc3ccccc32)cc1,0,-4,3,-1,-3,-10,.,.
COC(=O)C(C)Sc1nc2c(cnn2-c2ccc(Cl)cc2)c(=O)[nH]1 (stereo not given),1,3,1,0,-4,14,.,.
CC(=O)Nc1ccc(S(=O)(=O)NCC(=O)Nc2ccc3c(c2)OCO3)cc1,.,3,.,1,-7,.,.,.
CCOC(=O)N1CCN(C(=O)C[C@@H]2C[C@@]3(C(=O)OC)CC(C)(C)CC=C3N(Cc3ccccc3)C2=O)CC1,.,.,.,.,0,.,.,.
NC(=O)CC1C(=O)N(c2ccccc2)C(=S)N1NC(=O)c1ccccc1 (stereo not given),.,.,.,2,-8,8,.,.
O=C(CCC(=O)N1CCOCC1)Nc1nnc(C2CCCCC2)s1,12*,0,-3,5,-2,-9,-5,-4
Cc1cc(Nc2cccc([N+](=O)[O-])c2)c2ccccc2n1,4,-1,-3,5,6,-1,.,.
N#CCCN(C(=O)COC(=O)CCC(=O)c1ccc(F)cc1)c1ccccc1,-2,-5,-4,3,-7,.,.,.
CC(C)OC(=O)c1cc(NC(=O)C2C3C=CC(O3)C2C(=O)O)cc(C(=O)OC(C)C)c1 (stereo not given),31*,8,8,4,-1,-4,-4,3
O=C(Cc1ccc(S(=O)(=O)N2CCOCC2)s1)Nc1cc(C(F)(F)F)cc(C(F)(F)F)c1,9.7*,2,7,2,4,.,13*,9
